Compound activity (PubChem)
Hits are enriched below; roughly 2.2% of the tested compounds scored in any of these assays.
Nrf2 inh – Nrf2 pathway inhibition; A549 ARE-Fluc reporter, luciferase luminescence, 18-24 h; Potency, µM (titrated, usually from 46 µM), most hits filed as inhibitors; 360,000 tested, 2.1% active; AID 504444; also: nearly all actives have a fitted effect of over 60% in size
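Cells were seeded and rested 2 h, then exposed to compounds for 18-24 h. CellTiter-Fluor was read first as a viability measure. BugLite was added 15 min before the final luminescent read of ARE-luciferase activity in A549 cells.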
Pin1 inh – human Pin1 inhibition | Pin1 FP peptide displacement, HiFluor488, 10 min | Potency, µM (series often up to 115 µM), hits mostly inhibitors | 390,000 tested, 0.009% active | AID 504891; active = well fitted inhibition curve with a large enough effect in the polarisation, with a control signal flat, not every such curve was filed as active; inconclusive = small, poorly fitted or top-dose-only effect, or effect the other way, or a change in a side signal; inactive = no such curve, though single readings can be large or run the other way; the % refers to the polarisation
Target sequence (Q13526 whole entry, looked up): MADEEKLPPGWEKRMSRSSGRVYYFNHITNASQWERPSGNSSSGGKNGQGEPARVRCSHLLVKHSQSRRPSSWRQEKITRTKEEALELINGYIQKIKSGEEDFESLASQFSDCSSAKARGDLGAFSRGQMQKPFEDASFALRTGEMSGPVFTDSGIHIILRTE
A549 viability – counter-screen for Nrf2 inhibitors: cytotoxicity in A549 cells | A549 ARE-Fluc cells, CellTiter-Fluor viability, 18-24 h | Potency, µM (highest dose often 46 µM), actives largely listed as inhibitors | 390,000 tested, 0.16% active
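A549 ARE-Fluc cells in 5% FBS OPTI-MEM, 5000 cells/well, rested 2 h then exposed to compounds in concentration-response for 18-24 h at 37 °C. Viability by CellTiter-Fluor fluorescence (Ex 405/Em 525) after 30 min; luciferase luminescence (BugLite, 15 min, RT) read afterwards.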
Nrf2 activator – activates Nrf2 signaling; AREc32 ARE-luciferase reporter (MCF7-derived line), luminescence, 24 h; Potency, µM (series often up to 46.1 µM), actives largely listed as activators; 410,000 tested, 0.31% active; also: nearly all actives have a fitted effect of over 65% in size
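Nrf2 activation is followed as ARE-luciferase induction in the AREc32 line after one day of compound treatment; luminescence is read with Steady-Glo.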
A number is an active result; [ ] = remark or other dose. Unless noted, calls follow the shape of the dose curve; as a rule, active = well fitted curve in the direction sought with a large enough effect; inconclusive = small, poorly fitted or top-dose-only effect, or another doubt; inactive = no such curve, though single readings can be large; an effect the other way counts as inactive or inconclusive.

CCOC(=O)C(=Cc1cc(=O)c(OC)co1)C(=O)OCC was read as Nrf2 inh 9.2µM, Pin1 inh inactive, A549 viability 15µM and Nrf2 activator inactive.
`O=C(NCc1ccc(Cl)cc1)C1CCCN(c2ncnc3onc(-c4ccc(F)cc4)c23)C1` (stereo not drawn) gave Nrf2 inh inactive, Pin1 inh inactive, A549 viability inactive and Nrf2 activator inactive.
O=C(CCl)Nc1cc2[nH]c(=O)[nH]c2cc1Br was read as Nrf2 inh 21µM, Pin1 inh inconclusive, A549 viability 23µM and Nrf2 activator inconclusive.
`O=C(Nc1ccc(Cl)cc1)C(NS(=O)(=O)c1cccs1)c1ccccc1` (stereo not drawn) gave Nrf2 inh inactive, Pin1 inh inactive, A549 viability inactive and Nrf2 activator inactive.
`O=C(NCC(c1cccnc1)N1CCc2ccccc21)c1cccc(Br)c1` (stereo not drawn) gave Nrf2 inh 16µM, Pin1 inh inactive, A549 viability inactive and Nrf2 activator inactive.
`CS(=O)(=O)N1CCN(c2ccccc2NC(=O)c2ccc([N+](=O)[O-])o2)CC1` gave Nrf2 inh inactive, Pin1 inh inactive, A549 viability inactive and Nrf2 activator 8.91µM.
CC(=O)c1ccc(NC(=O)Nc2sc3nc4n(c(=O)c3c2C)CCC(C)CC4)cc1 (stereo not drawn) was read as Nrf2 inh inactive, Pin1 inh inactive, A549 viability inactive and Nrf2 activator inactive.
O=C(NCc1ccc(F)cc1)c1cnc(N2CCCCC2)c2ccccc12 was read as Pin1 inh inactive, A549 viability inactive and Nrf2 activator inactive.
O=C(Nc1ccc(N2CCN(C(=O)c3ccco3)CC2)c(Cl)c1)c1cc2ccccc2o1 was read as Nrf2 inh 18µM, Pin1 inh inactive, A549 viability inconclusive and Nrf2 activator inactive.
COC(=O)C1=C(C(=O)OC)[C@@H]2N(Cc3ccccc3)c3ccccc3[C@@]23C[C@@H](C(=O)OC)N(C(=O)c2cc(C)oc2C)C3=N1 was read as Nrf2 inh 23µM, Pin1 inh inactive, A549 viability inactive and Nrf2 activator inactive.
For CC(C)c1csc(CN2CCCC(CNC(=O)c3cccc4ccccc34)C2)n1 (stereo not drawn) the results were Nrf2 inh 16µM, Pin1 inh inactive, A549 viability inactive and Nrf2 activator inactive.
For COC(=O)CS(=O)(=O)c1nc2ccccc2nc1N1CCCCC1 the results were Nrf2 inh inactive, Pin1 inh inactive, A549 viability inactive and Nrf2 activator inconclusive.
For CCn1nc(C(=O)NNC(=O)c2ccccc2)c2ccccc2c1=O the results were Nrf2 inh inconclusive, Pin1 inh inactive, A549 viability inactive and Nrf2 activator 16µM.
Screening CC(C)N(Cc1ccccc1)C(=O)c1nc(-c2ccc(Cl)cc2)n2c1CCCCC2 returned Nrf2 inh 21µM, Pin1 inh inconclusive, A549 viability inactive and Nrf2 activator inactive.
Screening CC(C)NC(=O)CN1C(=O)c2ccccc2S1(=O)=O returned Nrf2 inh inactive, Pin1 inh inactive, A549 viability inactive and Nrf2 activator inactive.
COc1ccc(Cn2c(SCc3ccc(C)cc3)nc3cc(OC)c(OC)cc3c2=N)cc1Cl was read as Nrf2 inh inconclusive, Pin1 inh inactive, A549 viability inconclusive and Nrf2 activator inactive.
For CC(C)N(C(=O)CSc1nc2ccccc2n1-c1ccccc1)C(C)C the results were Nrf2 inh inactive, Pin1 inh inactive, A549 viability inactive and Nrf2 activator inactive.
CN(Cc1ccc(OCC(O)CN2CCCCC2)cc1)Cc1ccnc2ccccc12 (stereo not drawn) was read as Nrf2 inh 5.8µM, Pin1 inh inactive, A549 viability inactive and Nrf2 activator inactive.
Screening COc1cccc(/C=N/NC(N)=S)c1OCc1cccc(Cl)c1 returned Nrf2 inh 16µM, Pin1 inh inactive, A549 viability inactive and Nrf2 activator inactive.
For Cc1cc(NC(=O)COCc2cc(-c3ccc(F)cc3)on2)ccc1Br the results were Nrf2 inh inactive, Pin1 inh inactive, A549 viability inactive and Nrf2 activator inactive.
Cc1ccc(C)c(Oc2cc(NC(=O)CCCn3nc(C)c([N+](=O)[O-])c3C)cc([N+](=O)[O-])c2)c1 was read as Nrf2 inh 23.1µM, Pin1 inh inactive, A549 viability inconclusive and Nrf2 activator inactive.
For Cc1c(C(=O)NCCSCc2ccccc2Cl)cccc1[N+](=O)[O-] the results were Nrf2 inh inconclusive, Pin1 inh inactive, A549 viability inactive and Nrf2 activator inactive.
